Measles CPE: compounds protecting cells from measles virus cytopathic effect, primary screen, measles RdRp inhibitor project, single point, MLSMR library, absorbance; Measles virus-infected cells, CPE protection; protection (pct of control), % at 4 µM; 140,000 tested, 1.5% active; AID 841, 2007; in the data active means protection mostly above about 24%, no sharp cut-off; inactive means mostly below about 26%
CYP2C19 act: human CYP2C19 activators, primary screen, biochemical, luminescence. recombinant CYP2C19, luciferin-H EGE luminescence; hits give high values; 0 = fully inhibited enzyme, 1 = untreated enzyme. AID 1025, 2008. activation factor at 5 µM. 96,000 tested, under 10 active. Cytochrome P450 2C19 (Homo sapiens), P33261;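 active means activation factor of at least 2 at 5 µM in the primary screen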;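 further: 0 = wells with 2.5 mM tranylcypromine and 1 = vehicle-only wells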
CYP2C9 inh: blockers of cytochrome P450 2C9 activity – biochemical, luminescence, ADME assay, primary screen; CYP2C9 Supersomes, luciferin-H conversion; AID 777, 2007; inhibition, % at 5 µM; P11712; 96,000 tested, 20% active;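 active means blocking of liver enzyme CYP2C9 beyond about 50% at 5 µM, limit read from the data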
Target sequence (P11712 whole entry, looked up): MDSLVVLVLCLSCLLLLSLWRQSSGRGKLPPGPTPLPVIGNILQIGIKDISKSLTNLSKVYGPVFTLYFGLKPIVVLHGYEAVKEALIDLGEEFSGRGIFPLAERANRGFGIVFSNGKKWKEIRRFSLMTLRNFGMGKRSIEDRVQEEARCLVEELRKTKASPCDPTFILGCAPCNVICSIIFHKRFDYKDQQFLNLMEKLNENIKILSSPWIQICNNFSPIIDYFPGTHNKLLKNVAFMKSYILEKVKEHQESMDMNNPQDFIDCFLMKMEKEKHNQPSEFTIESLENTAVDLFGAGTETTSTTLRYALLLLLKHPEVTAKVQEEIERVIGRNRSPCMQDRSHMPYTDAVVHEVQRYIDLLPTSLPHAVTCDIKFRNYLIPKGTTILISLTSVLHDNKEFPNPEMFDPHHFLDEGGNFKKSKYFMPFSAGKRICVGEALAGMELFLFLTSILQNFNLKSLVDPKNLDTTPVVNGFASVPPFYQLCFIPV
CYP2C19 inhib: blockers of cytochrome P450 2C19 activity – biochemical, luminescence, ADME assay, primary screen | CYP2C19 Supersomes, luciferin-H EGE luminescence, 30 min | inhibition, % at 5 µM | 96,000 tested, 21% active | P33261;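 active means CYP2C19 inhibition above a set limit at 5 µM in the primary screen, cut at about 50% in these data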;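 further: plate controls were negative control wells for no effect and 2.5 mM tranylcypromine positive control for full effect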
CYP2C9 act: human CYP2C9 activators, primary screen, biochemical, luminescence; 96,000 tested, 1.4% active; recombinant CYP2C9, luciferin-H conversion; hits give high values; factor 1 = untreated enzyme, 0 = blocked; activation factor at 5 µM; Cytochrome P450 2C9 (Homo sapiens), P11712;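 active means activation factor of 2 or more for CYP2C9 at a 5 µM dose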;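 further: 0 = sulfaphenazole-blocked wells and 1 = vehicle-only wells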
Numbers without * were called inactive; . = no result given. Compounds with a hit are over-represented: about 22% of the library has one in this group of screens.

SMILES | Measles CPE | CYP2C19 act | CYP2C9 inh | CYP2C19 inhib | CYP2C9 act
O=C(COC(=O)C1Cc2ccccc2CN1C(=O)c1ccccc1)Nc1ccc(SC(F)F)cc1 (centres undefined) | 27 | . | . | . | .
CCOC(=O)CS(=O)(=O)c1nc(-c2ccccc2)cc(C(F)(F)F)n1 | 6 | 0.5 | 59* | 45 | 0.4
CC(Oc1ccccc1)c1ccnn1S(=O)(=O)c1ccccc1 (centres undefined) | 4 | 0.6 | 64* | 43 | 0.4
COc1ccc(O)c(-c2[nH]ncc2C(=O)c2ccccc2C)c1 | 22 | 0.1 | 87* | 90* | 0.1
Nn1c(COc2cccc(Br)c2)nnc1SCC(=O)N1CCc2ccccc2C1 | 7 | 0.5 | 4 | 52* | 1
CC(Sc1nnc(NC(=O)c2cc3ccccc3oc2=O)s1)c1ccccc1 (centres undefined) | 2 | 0.8 | 29 | 19 | 0.7
CC(/C=N/NC(=O)c1cc(-c2cccnc2)nc2c1c(C)nn2-c1ccccc1)=C\c1ccccc1 | 3 | . | . | . | .
COc1ccc(N(CC(O)Cn2cnc3ccccc32)S(=O)(=O)c2ccc(C)cc2)cc1 (centres undefined) | 2 | . | . | . | .
CCCN(CC1CC1)S(=O)(=O)c1ccc(S(N)(=O)=O)cc1 | 8 | 0.3 | 43 | 66* | 0.6
O=C(NCc1ccc(F)cc1)C(=O)Nc1nc(C23CC4CC(CC(C4)C2)C3)cs1 | 4 | . | . | . | .
O=C(CSc1ncnc2nc[nH]c12)NCCc1ccccc1 | 4 | 0.9 | -3 | 6 | 1
CC(=O)NS(=O)(=O)c1ccc(NC(=O)CCc2ccccc2)cc1 | 8 | . | . | . | .
Cc1c(C)n(CCC#N)c2ccc(Cl)cc12 | 14 | . | . | . | .
CCc1nc(NCC(C)C)c(C#N)c2c1COC(C)(C)C2 | 19 | 0.9 | 19 | 8 | 0.8
COc1ccc(CNC(=O)C2COc3ccccc3O2)c(OC)c1 (centres undefined) | 15 | 0.2 | 5 | 78* | 0.9
O=C(c1cccc(F)c1)N1CCN(c2cc(N3CCCCC3)c(F)cc2[N+](=O)[O-])CC1 | 31 | 0.1 | 89* | 91* | 0.1
COC(=O)c1sc(NC(=O)CSc2nncs2)c(C(=O)OC)c1C | 31* | 0.7 | 66* | 28 | 0.3
CCn1cc(/C=N\NC(=O)c2ccc(F)cc2)cn1 | 29* | . | . | . | .
CC(CC1CC(C)(C)OC1=O)C(=O)Nc1ccc([N+](=O)[O-])cc1 (centres undefined) | 26 | . | . | . | .
CC(=O)c1c(C)nn(C(C)CC(=O)O)c1C (centres undefined) | 11 | . | . | . | .
CCOC(=O)CN(C(=O)CN1CCC(n2nnc3cc(C)ccc32)CC1)c1ccccc1 | 15 | 0.8 | 55* | 18 | 0.4
N#Cc1c(C(F)(F)F)cc(-c2cccc(Cl)c2)[nH]c1=O | 9 | 1.1 | 61* | -8 | 0.4
Cc1ccc(NC(=O)CSc2nnc(CCCCCNC(=O)OC(C)(C)C)o2)c(C)c1 | 13 | . | . | . | .
COc1ccc(C2NC(=O)NC3=C2CCc2ccccc23)cc1 (centres undefined) | 13 | 0.2 | 16 | 81* | 0.8
COc1nc(OC)nc(N2CCC(NC(=O)C(Cc3ccc(C(C)C)cc3)NC(C)=O)CC2)n1 (centres undefined) | 30 | 0.6 | 57* | 36 | 0.4
SMILES | Measles CPE | CYP2C19 act | CYP2C9 inh | CYP2C19 inhib | CYP2C9 act
Cc1cccnc1NC(=O)Nc1cccs1 | 13 | 0.5 | 27 | 50* | 0.7
Cc1ccc(-c2nnnn2CS(=O)(=O)c2ccccc2)cc1 | 6 | 0.3 | -74 | 68* | 1.7
Cc1cc(C)c(C#N)c(N2CCN(CCOc3ccc(Cl)cc3)CC2)n1 | 19 | 0.8 | 22 | 16 | 0.8
N#Cc1nc(COc2cccc(Cl)c2)oc1NCc1ccco1 | 7 | 0.5 | 85* | 50* | 0.2
C=CCn1c(=O)c2ccccc2n2c(SCc3nnc(-c4ccccc4Br)o3)nnc12 | 15 | 0.3 | 64* | 66* | 0.4
COc1cc(NC(=O)C2CCCCC2)c2ncccc2c1 | 4 | 0.6 | -111 | 38 | 2.1*
c1ccc(-c2nn3c(Cn4nnc5ccccc54)nnc3s2)cc1 | 1 | 0.9 | 13 | 14 | 0.9

Screens from PubChem.
